Measurements published in the supplement of paper PMC9262897, “Low-cost anti-mycobacterial drug discovery using engineered E. coli” (Nature Communications, 2022).
Structures can show the parent of a compound that is named as a salt. ± gives the standard deviation of the averaged measurements.

Columns and labels:
Experiment in all cases: growth (OD600 after 10 h); higher = more growth (less inhibition)
[1] = system: E. coli TESEC Alr+ wild-type control; conditions: compound 0.1 mM; raw OD600 reference: median of DMSO wells 0.241, cell-free background 0.041
Procedure: (§1)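 TESEC Mtb Alr E. coli, or the Alr+ wild-type control, in 384-well plates with Prestwick library compounds at 0.1 mM and 1% DMSO, across arabinose induction levels of 1E3 to 1E7 nM. Growth is read as OD600 after 10 h at 37 °C in triplicate biological replicates.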

E. coli TESEC Mtb Alr [2] = conditions: compound 0.1 mM
Procedure: as §1

E. coli TESEC Mtb Asd = conditions: compound 0.1 mM
Procedure: (§2)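 TESEC E. coli strains in which the native enzyme is deleted and replaced by arabinose-inducible Mtb Asd, DapB, CysH or TrpD, each grown in its selective medium. Strains were screened against the Prestwick library at 0.1 mM and 1% DMSO in 384-well format at low and high arabinose induction. Growth is read as OD600 after 10 h in triplicate.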

E. coli TESEC Mtb DapB = conditions: compound 0.1 mM
Procedure: as §2

[3] = system: E. coli TESEC Alr+ wild-type control; conditions: compound 0.1 mM; raw OD600 reference: median of DMSO wells 0.49, cell-free background 0.052
Procedure: (§3)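 TESEC Mtb Alr E. coli (ΔaraC ΔtolC ΔentC Δalr ΔdadX, arabinose-inducible Mtb Alr) or the Alr+ wild-type control strain, grown in defined M9-fructose medium without D-alanine in 96-well plates with Prestwick library compounds at 0.1 mM and 1% DMSO. Low Alr induction is 0.1 µM arabinose and high induction is 10 mM arabinose.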

E. coli TESEC Mtb Alr [4] = conditions: compound 0.1 mM; remark: listed apart in the source
Procedure: as §3

[5] = arabinose 1000 nM, raw OD600 reference: median of DMSO wells 0.294, cell-free background 0.041
[6] = arabinose 10000 nM, raw OD600 reference: median of DMSO wells 0.264, cell-free background 0.041
[7] = arabinose 100000 nM, raw OD600 reference: median of DMSO wells 0.201, cell-free background 0.041
[8] = arabinose 1000000 nM, raw OD600 reference: median of DMSO wells 0.193, cell-free background 0.041
[9] = arabinose 10000000 nM, raw OD600 reference: median of DMSO wells 0.146, cell-free background 0.041
[10] = arabinose induction (level): High, raw OD600 reference: median of DMSO wells 0.331, cell-free background 0.041
[11] = arabinose induction (level): Low, raw OD600 reference: median of DMSO wells 0.417, cell-free background 0.041
[12] = arabinose induction (level): High, raw OD600 reference: median of DMSO wells […], cell-free background 0.041
[13] = arabinose induction (level): Low, raw OD600 reference: median of DMSO wells 0.227, cell-free background 0.041
[14] = arabinose 100 nM, raw OD600 reference: median of DMSO wells 0.413, cell-free background 0.052
[15] = arabinose 10000000 nM, raw OD600 reference: median of DMSO wells […], cell-free background 0.052

SMILES	growth [1]	growth (E. coli TESEC Mtb Alr [2]; [5])	growth (E. coli TESEC Mtb Alr [2]; [6])	growth (E. coli TESEC Mtb Alr [2]; [7])	growth (E. coli TESEC Mtb Alr [2]; [8])	growth (E. coli TESEC Mtb Alr [2]; [9])	growth (E. coli TESEC Mtb Asd; [10])	growth (E. coli TESEC Mtb Asd; [11])	growth (E. coli TESEC Mtb DapB; [12])	growth (E. coli TESEC Mtb DapB; [13])	growth [3]	growth (E. coli TESEC Mtb Alr [4]; [14])	growth (E. coli TESEC Mtb Alr [4]; [15])
CN1C2CCCC1CC(NC(=O)c1nn(C)c3ccccc13)C2 (centres undefined) [Granisetron]	0.208 ± 0.0038	0.301 ± 0.026	0.2743 ± 0.0024	0.171 ± 0.0068	0.213 ± 0.014	0.126 ± 0.0041	0.28 ± 0.063	0.379 ± 0.08	0.202 ± 0.022	0.238 ± 0.015	0.549 ± 0.068	0.424 ± 0.0065	0.351 ± 0.0039
CNCC[C@@H](Oc1cccc2ccccc12)c1cccs1 [(R)-Duloxetine hydrochloride]	0.11 ± 0.038	0.0692 ± 0.004	0.04907 ± 0.00032	0.0556 ± 0.002	0.0447 ± 0.0038	0.0466 ± 0.0019	0.106 ± 0.066	0.0934 ± 0.04	0.0757 ± 0.0014	0.0799 ± 0.007	–	0.4098 ± 0.0032	0.272 ± 0.011
CCOc1ccc(Cc2nccc3cc(OCC)c(OCC)cc23)cc1OCC [Ethaverine hydrochloride]	0.0471 ± 0.00059	0.0509 ± 0.0018	0.0528 ± 0.018	0.0664 ± 0.025	0.0659 ± 0.033	0.0686 ± 0.015	0.228 ± 0.0076	0.1635 ± 0.0016	0.156 ± 0.0076	0.165 ± 0.017	0.377 ± 0.051	0.403 ± 0.0076	0.0633 ± 0.0024
COC(=O)[C@H]1[C@H]2C[C@@H]3c4[nH]c5cc(OC)ccc5c4CCN3C[C@H]2C[C@@H](OC(=O)c2cc(OC)c(OC)c(OC)c2)[C@@H]1OC [Reserpine]	0.201 ± 0.0092	0.234 ± 0.027	0.223 ± 0.02	0.214 ± 0.012	0.193 ± 0.012	0.214 ± 0.0036	0.333 ± 0.032	0.191 ± 0.0062	0.245 ± 0.0092	0.3 ± 0.038	0.467 ± 0.014	0.408 ± 0.013	0.112 ± 0.076
O=C(CCCN1CCC(O)(c2ccc(Br)cc2)CC1)c1ccc(F)cc1 [Bromperidol]	0.215 ± 0.0079	0.287 ± 0.0074	0.265 ± 0.0061	0.218 ± 0.028	0.179 ± 0.0028	0.148 ± 0.0045	0.254 ± 0.025	0.344 ± 0.092	0.177 ± 0.014	0.215 ± 0.044	0.381 ± 0.013	0.417 ± 0.0095	0.306 ± 0.022
O=C(NCCNCC(O)COc1ccc(O)cc1)N1CCOCC1 (centres undefined) [Xamoterol hemifumarate]	0.241 ± 0.013	0.303 ± 0.014	0.272 ± 0.0074	0.195 ± 0.022	0.19 ± 0.0053	0.138 ± 0.0031	0.447 ± 0.069	0.463 ± 0.043	0.21 ± 0.0088	0.232 ± 0.024	–	0.405 ± 0.016	0.326 ± 0.0053
NS(=O)(=O)c1cc(C2(O)NC(=O)c3ccccc32)ccc1Cl (centres undefined) [Chlorthalidone]	0.223 ± 0.0025	0.285 ± 0.012	0.255 ± 0.0039	0.193 ± 0.0099	0.168 ± 0.003	0.144 ± 0.0027	0.393 ± 0.037	0.462 ± 0.078	0.205 ± 0.016	0.208 ± 0.017	0.545 ± 0.05	0.415 ± 0.01	0.3322 ± 0.002
CC1c2cccc(O)c2C(O)=C2C(=O)C3(O)C(O)=C(C(N)=O)C(=O)C(N(C)C)C3C(O)C21 (centres undefined) [Doxycycline hydrochloride]	0.0447 ± 0.00093	0.0433 ± 0.002	0.0456 ± 0.001	0.04713 ± 0.00031	0.0487 ± 0.0075	0.0461 ± 0.0007	0.0572 ± 0.0053	0.0534 ± 0.0016	0.0563 ± 0.00081	0.0531 ± 0.0036	0.0579 ± 0.0011	0.0647 ± 0.0031	0.0602 ± 0.0014
C[C@H]1[C@H](NC(=O)/C(=N\OC(C)(C)C(=O)O)c2csc(N)n2)C(=O)N1S(=O)(=O)O [Aztreonam]	0.161 ± 0.011	0.0624 ± 0.0045	0.0463 ± 0.0008	0.136 ± 0.014	0.177 ± 0.005	0.172 ± 0.0037	0.161 ± 0.009	0.11 ± 0.0038	0.188 ± 0.0055	0.186 ± 0.026	–	0.0511 ± 0.0047	0.277 ± 0.016
CC(C(O)c1ccc(O)cc1)N1CCC(Cc2ccccc2)CC1 (centres undefined) [Ifenprodil tartrate]	0.195 ± 0.018	0.251 ± 0.019	0.276 ± 0.0052	0.194 ± 0.0092	0.143 ± 0.0037	0.172 ± 0.0094	0.313 ± 0.065	0.427 ± 0.028	0.1878 ± 0.00062	0.227 ± 0.036	0.453 ± 0.037	0.409 ± 0.011	0.312 ± 0.0043
N=C(N)NCCN1CCCCCCC1 [Guanethidine sulfate]	0.255 ± 0.0095	0.298 ± 0.027	0.266 ± 0.0054	0.24 ± 0.012	0.173 ± 0.011	0.168 ± 0.011	0.291 ± 0.094	0.366 ± 0.069	0.205 ± 0.0096	0.247 ± 0.008	0.468 ± 0.04	0.419 ± 0.008	0.384 ± 0.015
CN1CCN(CCCN2c3ccccc3Sc3ccc(Cl)cc32)CC1 [Prochlorperazine dimaleate]	0.04087 ± 0.00015	0.041 ± 0.00045	0.03943 ± 0.00025	0.0418 ± 0.00082	0.0404 ± 0.0023	0.0433 ± 0.00072	0.059 ± 0.0069	0.166 ± 0.025	0.156 ± 0.021	0.139 ± 0.0076	0.04753 ± 0.00025	0.287 ± 0.21	0.0531 ± 0.0013
Cc1ccc(S(=O)(=O)NC(=O)NN2CC3CCCC3C2)cc1 (centres undefined) [Gliclazide]	0.244 ± 0.012	0.309 ± 0.0099	0.271 ± 0.0064	0.222 ± 0.017	0.192 ± 0.0036	0.177 ± 0.0042	0.298 ± 0.032	0.364 ± 0.071	0.212 ± 0.011	0.28 ± 0.042	0.518 ± 0.074	0.404 ± 0.02	0.372 ± 0.0073
CCc1nc(N)nc(N)c1-c1ccc(Cl)cc1 [Pyrimethamine]	0.1323 ± 0.0013	0.123 ± 0.0079	0.0978 ± 0.0026	0.123 ± 0.0035	0.0795 ± 0.0019	0.139 ± 0.002	0.17 ± 0.024	0.179 ± 0.015	0.173 ± 0.016	0.191 ± 0.044	0.5321 ± 0.0036	0.401 ± 0.026	0.261 ± 0.018
Cc1ncc([N+](=O)[O-])n1CC(O)CCl (centres undefined) [Ornidazole]	0.233 ± 0.0094	0.282 ± 0.012	0.268 ± 0.007	0.225 ± 0.019	0.177 ± 0.0086	0.1385 ± 0.00036	0.381 ± 0.015	0.421 ± 0.028	0.191 ± 0.0088	0.218 ± 0.031	–	0.409 ± 0.0059	0.369 ± 0.02
Nc1ccc(S(=O)(=O)NC(=O)c2ccccc2)cc1 [Sulfabenzamide]	0.256 ± 0.012	0.321 ± 0.023	0.254 ± 0.005	0.221 ± 0.022	0.172 ± 0.0025	0.156 ± 0.0061	0.402 ± 0.12	0.409 ± 0.033	0.221 ± 0.016	0.245 ± 0.018	0.43 ± 0.0081	0.4062 ± 0.0031	0.334 ± 0.025
